Results reported in ChEMBL document CHEMBL1961873, “Compounds: GSK PKIS; Assays: Nanosyn kinase panel” (2012).

Assays:
[1] = biological target: Mitogen-activated protein kinase 3 (Homo sapiens) (UniProt P27361); conditions: at 1 µM;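 further: values are mean percent inhibition of MAPK3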
[2] = biological target: SRSF protein kinase 3 (Homo sapiens) (UniProt Q9UPE1); conditions: at 0.1 µM
[3] = biological target: SRSF protein kinase 3 (Homo sapiens) (UniProt Q9UPE1); conditions: at 1 µM
[4] = biological target: Mitogen-activated protein kinase 14 (Homo sapiens) (UniProt Q16539); conditions: at 0.1 µM
[5] = biological target: Mitogen-activated protein kinase 14 (Homo sapiens) (UniProt Q16539); conditions: at 1 µM
[6] = biological target: Mitogen-activated protein kinase 11 (Homo sapiens) (UniProt Q15759); conditions: at 0.1 µM
[7] = biological target: Mitogen-activated protein kinase 11 (Homo sapiens) (UniProt Q15759); conditions: at 1 µM
[8] = biological target: T1, Mitogen-activated protein kinase 13 (Homo sapiens) (UniProt O15264); conditions: at 0.1 µM
T1 sequence (whole entry): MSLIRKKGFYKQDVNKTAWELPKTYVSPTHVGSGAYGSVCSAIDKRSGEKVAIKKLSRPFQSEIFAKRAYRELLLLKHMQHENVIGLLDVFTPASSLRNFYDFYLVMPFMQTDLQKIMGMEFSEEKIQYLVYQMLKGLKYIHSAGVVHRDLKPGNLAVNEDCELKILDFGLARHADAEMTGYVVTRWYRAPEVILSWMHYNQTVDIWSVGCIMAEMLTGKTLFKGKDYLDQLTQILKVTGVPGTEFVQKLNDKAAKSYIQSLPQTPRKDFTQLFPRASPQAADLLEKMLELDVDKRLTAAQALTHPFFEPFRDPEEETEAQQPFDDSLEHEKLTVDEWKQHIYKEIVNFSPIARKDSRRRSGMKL

[9] = biological target: T1, Mitogen-activated protein kinase 13 (Homo sapiens); conditions: at 1 µM
[10] = biological target: T2, Mitogen-activated protein kinase 12 (Homo sapiens) (UniProt P53778); conditions: at 0.1 µM
T2 sequence (whole entry): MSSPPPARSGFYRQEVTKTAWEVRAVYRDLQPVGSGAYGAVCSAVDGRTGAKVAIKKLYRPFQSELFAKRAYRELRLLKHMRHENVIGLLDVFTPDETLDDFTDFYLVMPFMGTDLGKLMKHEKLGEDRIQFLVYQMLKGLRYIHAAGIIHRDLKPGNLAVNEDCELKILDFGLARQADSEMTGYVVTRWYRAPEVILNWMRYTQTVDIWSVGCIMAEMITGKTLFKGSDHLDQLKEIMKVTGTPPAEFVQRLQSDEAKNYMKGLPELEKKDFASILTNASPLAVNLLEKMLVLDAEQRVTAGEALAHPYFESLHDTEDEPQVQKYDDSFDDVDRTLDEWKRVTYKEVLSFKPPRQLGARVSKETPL

[11] = biological target: T2, Mitogen-activated protein kinase 12 (Homo sapiens); conditions: at 1 µM
[12] = biological target: SRSF protein kinase 1 (Homo sapiens) (UniProt Q96SB4); conditions: at 0.1 µM
[13] = biological target: SRSF protein kinase 1 (Homo sapiens) (UniProt Q96SB4); conditions: at 1 µM
[14] = biological target: Phosphatidylinositol 4,5-bisphosphate 3-kinase catalytic subunit alpha isoform (Homo sapiens) (UniProt P42336); conditions: at 0.1 µM
[15] = biological target: Phosphatidylinositol 4,5-bisphosphate 3-kinase catalytic subunit alpha isoform (Homo sapiens) (UniProt P42336); conditions: at 1 µM
[16] = biological target: T3, Phosphatidylinositol 4,5-bisphosphate 3-kinase catalytic subunit delta isoform (Homo sapiens) (UniProt O00329); conditions: at 0.1 µM
T3 sequence (whole entry): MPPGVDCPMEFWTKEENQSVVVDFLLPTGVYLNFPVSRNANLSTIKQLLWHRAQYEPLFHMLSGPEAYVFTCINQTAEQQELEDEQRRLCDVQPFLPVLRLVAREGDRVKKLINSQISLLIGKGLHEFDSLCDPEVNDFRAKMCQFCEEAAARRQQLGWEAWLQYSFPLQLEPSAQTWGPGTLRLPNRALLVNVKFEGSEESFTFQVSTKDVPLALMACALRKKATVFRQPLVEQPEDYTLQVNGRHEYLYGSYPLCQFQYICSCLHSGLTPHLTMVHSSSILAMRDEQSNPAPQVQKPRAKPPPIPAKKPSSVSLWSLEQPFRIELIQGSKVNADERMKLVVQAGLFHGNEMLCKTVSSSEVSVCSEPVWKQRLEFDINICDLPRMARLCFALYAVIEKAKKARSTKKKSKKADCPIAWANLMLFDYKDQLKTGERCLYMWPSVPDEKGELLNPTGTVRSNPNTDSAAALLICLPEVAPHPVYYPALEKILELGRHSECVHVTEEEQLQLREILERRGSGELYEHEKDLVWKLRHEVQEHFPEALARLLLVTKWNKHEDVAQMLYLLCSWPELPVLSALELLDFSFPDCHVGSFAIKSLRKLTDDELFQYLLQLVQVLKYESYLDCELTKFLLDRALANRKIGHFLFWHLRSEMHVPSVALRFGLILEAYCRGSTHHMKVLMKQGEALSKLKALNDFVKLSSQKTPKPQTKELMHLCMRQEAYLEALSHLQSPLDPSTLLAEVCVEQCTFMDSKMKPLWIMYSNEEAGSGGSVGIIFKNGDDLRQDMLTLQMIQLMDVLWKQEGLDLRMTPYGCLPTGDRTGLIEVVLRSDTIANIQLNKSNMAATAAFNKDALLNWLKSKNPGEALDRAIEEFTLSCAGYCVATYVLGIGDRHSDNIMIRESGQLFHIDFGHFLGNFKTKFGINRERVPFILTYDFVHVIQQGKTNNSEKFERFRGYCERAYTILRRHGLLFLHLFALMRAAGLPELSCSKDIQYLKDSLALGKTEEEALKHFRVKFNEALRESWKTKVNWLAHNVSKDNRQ

[17] = biological target: T3, Phosphatidylinositol 4,5-bisphosphate 3-kinase catalytic subunit delta isoform (Homo sapiens); conditions: at 1 µM
[18] = biological target: Phosphatidylinositol 4-kinase beta (Homo sapiens) (UniProt Q9UBF8); conditions: at 0.1 µM
[19] = biological target: Phosphatidylinositol 4-kinase beta (Homo sapiens) (UniProt Q9UBF8); conditions: at 1 µM
[20] = biological target: Sphingosine kinase 1 (Homo sapiens) (UniProt Q9NYA1); conditions: at 0.1 µM;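 further: mean percent inhibition of SPHK1 activity, measured within the GSK PKIS screening panel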
Sphingosine kinase 1 (Homo sapiens), sequence (Q9NYA1 whole entry): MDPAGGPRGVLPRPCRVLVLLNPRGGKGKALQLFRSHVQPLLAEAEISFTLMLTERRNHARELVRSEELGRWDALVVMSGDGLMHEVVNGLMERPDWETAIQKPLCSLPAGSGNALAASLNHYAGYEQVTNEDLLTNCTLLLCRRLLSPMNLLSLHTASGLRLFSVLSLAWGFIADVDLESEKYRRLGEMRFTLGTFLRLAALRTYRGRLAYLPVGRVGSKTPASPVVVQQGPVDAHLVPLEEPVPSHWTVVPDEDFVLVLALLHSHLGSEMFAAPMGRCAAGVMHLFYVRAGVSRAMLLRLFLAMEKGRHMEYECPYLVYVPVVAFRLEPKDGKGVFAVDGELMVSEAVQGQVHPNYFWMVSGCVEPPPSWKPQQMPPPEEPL

SRSF protein kinase 1 (Homo sapiens), sequence (Q96SB4 whole entry, canonical isoform): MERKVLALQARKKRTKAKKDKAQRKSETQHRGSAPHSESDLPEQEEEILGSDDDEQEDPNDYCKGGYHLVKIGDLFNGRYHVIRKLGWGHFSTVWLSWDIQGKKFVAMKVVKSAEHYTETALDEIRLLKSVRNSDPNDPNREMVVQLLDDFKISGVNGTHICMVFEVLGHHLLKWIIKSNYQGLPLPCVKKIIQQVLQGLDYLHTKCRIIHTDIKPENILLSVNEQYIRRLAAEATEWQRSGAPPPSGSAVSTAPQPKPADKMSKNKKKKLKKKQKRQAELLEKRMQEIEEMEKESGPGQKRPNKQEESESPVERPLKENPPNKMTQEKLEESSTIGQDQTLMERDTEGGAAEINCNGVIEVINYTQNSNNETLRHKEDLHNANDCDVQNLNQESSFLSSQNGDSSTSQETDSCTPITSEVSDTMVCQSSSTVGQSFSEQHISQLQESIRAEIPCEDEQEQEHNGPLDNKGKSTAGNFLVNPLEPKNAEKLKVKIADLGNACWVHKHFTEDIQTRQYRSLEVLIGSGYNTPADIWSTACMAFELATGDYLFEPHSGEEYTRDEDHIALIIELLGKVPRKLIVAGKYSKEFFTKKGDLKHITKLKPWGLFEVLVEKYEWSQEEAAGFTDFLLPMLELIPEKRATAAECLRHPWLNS
Mitogen-activated protein kinase 14 (Homo sapiens), sequence (Q16539 whole entry): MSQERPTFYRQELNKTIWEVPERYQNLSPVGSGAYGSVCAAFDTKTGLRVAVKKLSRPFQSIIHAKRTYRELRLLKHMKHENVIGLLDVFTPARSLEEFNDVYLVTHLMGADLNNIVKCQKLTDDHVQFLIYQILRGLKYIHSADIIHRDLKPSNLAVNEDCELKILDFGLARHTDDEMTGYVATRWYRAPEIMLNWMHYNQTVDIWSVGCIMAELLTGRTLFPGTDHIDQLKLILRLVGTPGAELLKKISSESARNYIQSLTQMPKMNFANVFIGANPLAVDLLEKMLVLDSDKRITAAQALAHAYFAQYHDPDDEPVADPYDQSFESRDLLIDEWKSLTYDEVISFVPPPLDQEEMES
Mitogen-activated protein kinase 3 (Homo sapiens), sequence (P27361 whole entry): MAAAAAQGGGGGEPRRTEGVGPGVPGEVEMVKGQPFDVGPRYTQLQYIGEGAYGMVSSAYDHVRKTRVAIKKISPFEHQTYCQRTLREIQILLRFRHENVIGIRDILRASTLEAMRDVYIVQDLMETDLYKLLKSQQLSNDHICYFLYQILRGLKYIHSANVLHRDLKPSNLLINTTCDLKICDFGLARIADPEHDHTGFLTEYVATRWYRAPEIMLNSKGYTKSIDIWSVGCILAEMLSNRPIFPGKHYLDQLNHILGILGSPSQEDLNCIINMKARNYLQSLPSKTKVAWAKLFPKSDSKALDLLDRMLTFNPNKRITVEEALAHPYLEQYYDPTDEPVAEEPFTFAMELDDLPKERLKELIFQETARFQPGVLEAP
Mitogen-activated protein kinase 11 (Homo sapiens), sequence (Q15759 whole entry): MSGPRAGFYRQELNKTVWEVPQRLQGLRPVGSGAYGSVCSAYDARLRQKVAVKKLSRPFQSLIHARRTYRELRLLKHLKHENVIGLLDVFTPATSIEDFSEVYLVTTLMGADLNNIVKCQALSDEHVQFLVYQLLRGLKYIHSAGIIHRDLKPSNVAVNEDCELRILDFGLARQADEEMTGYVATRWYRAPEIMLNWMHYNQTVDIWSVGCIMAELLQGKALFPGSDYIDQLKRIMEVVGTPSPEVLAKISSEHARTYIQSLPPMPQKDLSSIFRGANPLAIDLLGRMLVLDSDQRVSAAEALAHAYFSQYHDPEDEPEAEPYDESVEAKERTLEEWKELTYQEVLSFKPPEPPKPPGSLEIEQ
SRSF protein kinase 3 (Homo sapiens), sequence (Q9UPE1 whole entry): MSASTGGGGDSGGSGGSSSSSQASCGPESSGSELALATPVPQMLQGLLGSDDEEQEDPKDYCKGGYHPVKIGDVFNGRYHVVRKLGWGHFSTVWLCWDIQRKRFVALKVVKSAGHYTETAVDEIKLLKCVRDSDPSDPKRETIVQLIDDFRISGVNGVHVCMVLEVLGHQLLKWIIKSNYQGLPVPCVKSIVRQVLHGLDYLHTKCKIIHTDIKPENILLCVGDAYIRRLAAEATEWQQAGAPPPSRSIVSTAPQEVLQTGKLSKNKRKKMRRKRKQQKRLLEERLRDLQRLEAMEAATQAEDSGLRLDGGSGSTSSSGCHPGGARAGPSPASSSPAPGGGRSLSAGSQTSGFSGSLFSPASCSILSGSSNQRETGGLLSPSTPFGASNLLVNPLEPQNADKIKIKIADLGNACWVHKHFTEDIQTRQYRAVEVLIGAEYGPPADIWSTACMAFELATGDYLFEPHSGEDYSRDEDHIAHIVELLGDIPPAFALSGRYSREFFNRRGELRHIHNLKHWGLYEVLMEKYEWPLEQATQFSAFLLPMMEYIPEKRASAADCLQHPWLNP
Phosphatidylinositol 4-kinase beta (Homo sapiens), sequence (Q9UBF8 2-816 limits assumed): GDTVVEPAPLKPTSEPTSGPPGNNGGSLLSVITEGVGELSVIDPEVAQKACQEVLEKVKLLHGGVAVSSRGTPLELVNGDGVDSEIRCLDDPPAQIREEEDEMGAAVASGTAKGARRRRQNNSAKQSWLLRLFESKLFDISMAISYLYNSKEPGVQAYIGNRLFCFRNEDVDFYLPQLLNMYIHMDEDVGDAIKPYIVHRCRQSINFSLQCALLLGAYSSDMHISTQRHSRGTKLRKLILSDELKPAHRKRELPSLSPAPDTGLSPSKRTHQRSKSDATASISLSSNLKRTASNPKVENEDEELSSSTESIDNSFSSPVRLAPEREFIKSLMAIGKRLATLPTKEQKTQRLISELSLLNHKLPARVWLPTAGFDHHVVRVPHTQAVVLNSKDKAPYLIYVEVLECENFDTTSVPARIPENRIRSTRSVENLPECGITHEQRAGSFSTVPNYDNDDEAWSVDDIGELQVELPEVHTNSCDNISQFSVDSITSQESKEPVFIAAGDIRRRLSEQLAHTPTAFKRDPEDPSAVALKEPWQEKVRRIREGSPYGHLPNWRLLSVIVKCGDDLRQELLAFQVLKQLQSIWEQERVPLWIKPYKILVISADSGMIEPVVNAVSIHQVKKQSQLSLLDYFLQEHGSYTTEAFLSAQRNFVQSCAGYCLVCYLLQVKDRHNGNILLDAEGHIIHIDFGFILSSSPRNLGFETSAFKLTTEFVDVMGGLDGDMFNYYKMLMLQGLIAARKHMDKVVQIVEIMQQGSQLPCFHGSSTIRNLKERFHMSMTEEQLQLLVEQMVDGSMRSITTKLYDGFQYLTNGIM
Phosphatidylinositol 4,5-bisphosphate 3-kinase catalytic subunit alpha isoform (Homo sapiens), sequence (P42336 whole entry, canonical isoform): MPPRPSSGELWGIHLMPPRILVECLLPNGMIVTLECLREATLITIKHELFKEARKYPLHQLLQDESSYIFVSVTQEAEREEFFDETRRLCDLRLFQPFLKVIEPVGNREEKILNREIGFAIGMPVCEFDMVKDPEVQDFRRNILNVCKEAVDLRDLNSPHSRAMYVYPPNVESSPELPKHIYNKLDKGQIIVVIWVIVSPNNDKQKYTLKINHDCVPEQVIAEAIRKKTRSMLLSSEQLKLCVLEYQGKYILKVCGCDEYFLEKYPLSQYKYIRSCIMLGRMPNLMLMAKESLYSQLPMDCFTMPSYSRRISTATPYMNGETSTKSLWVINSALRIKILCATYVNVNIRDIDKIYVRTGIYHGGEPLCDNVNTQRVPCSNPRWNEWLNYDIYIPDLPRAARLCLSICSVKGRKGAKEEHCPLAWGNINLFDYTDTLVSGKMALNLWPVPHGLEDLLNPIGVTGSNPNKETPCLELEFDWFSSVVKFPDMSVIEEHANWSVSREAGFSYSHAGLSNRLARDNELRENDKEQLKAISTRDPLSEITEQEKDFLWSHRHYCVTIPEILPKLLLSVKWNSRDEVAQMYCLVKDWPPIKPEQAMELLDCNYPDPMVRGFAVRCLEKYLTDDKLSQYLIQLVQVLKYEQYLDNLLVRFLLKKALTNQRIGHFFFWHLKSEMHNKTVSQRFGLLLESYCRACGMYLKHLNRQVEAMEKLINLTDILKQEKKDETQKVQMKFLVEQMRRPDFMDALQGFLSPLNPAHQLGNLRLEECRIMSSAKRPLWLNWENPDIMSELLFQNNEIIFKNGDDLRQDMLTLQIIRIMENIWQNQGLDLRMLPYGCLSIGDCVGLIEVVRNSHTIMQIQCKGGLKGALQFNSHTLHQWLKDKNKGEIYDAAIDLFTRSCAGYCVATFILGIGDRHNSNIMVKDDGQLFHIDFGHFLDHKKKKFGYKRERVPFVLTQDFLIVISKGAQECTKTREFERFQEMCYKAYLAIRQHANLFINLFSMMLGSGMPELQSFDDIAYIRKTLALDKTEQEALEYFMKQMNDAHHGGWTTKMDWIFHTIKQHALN

Row | SMILES | inhibition [1] [%] | inhibition [2] [%] | inhibition [3] [%] | inhibition [4] [%] | inhibition [5] [%] | inhibition [6] [%] | inhibition [7] [%] | inhibition [8] [%] | inhibition [9] [%] | inhibition [10] [%] | inhibition [11] [%] | inhibition [12] [%] | inhibition [13] [%] | inhibition [14] [%] | inhibition [15] [%] | inhibition [16] [%] | inhibition [17] [%] | inhibition [18] [%] | inhibition [19] [%] | inhibition [20] [%]
1 | C[C@@H](Oc1cc(-n2cnc3ccc(OC4CCN(C)CC4)cc32)sc1C(N)=O)c1ccccc1Cl | 4.52 | -2.03 | -0.98 | 9.29 | 10.7 | 2.89 | 3.75 | 4.78 | 6.01 | 4.13 | 5.86 | -2.69 | -1.4 | 5.06 | 19.7 | 9.45 | 62.5 | -3.18 | 3.72 | -2.98
2 | NS(=O)(=O)c1ccc(Nc2cc(-c3ccc(O)c(F)c3)n[nH]2)cc1 | -1.26 | -1.38 | 0.03 | -1.03 | -2.41 | -1.5 | 6.83 | -6.82 | -4.19 | -2.85 | -2.2 | 1.32 | 1.27 | -2.99 | 2.09 | -0.68 | 2.48 | 7.96 | 9.37 | 3.64
3 | Fc1ccc(-c2c(-c3ccncc3)nc3n2CCS3)cc1 | 2.25 | -1.16 | 1.49 | 1.13 | 10.9 | 1.9 | 0.65 | 3.54 | 2.65 | 3.9 | 2.27 | -0.47 | -2.14 | 2.88 | 4.64 | 2.37 | 3.22 | -2.06 | 1.12 | 3.13
4 | COc1cc(Nc2ncc3c(C)nc(-c4cccc(C(F)(F)F)c4)n3n2)cc(OC)c1OC | 7.25 | -0.69 | 3.15 | 1.25 | 6.99 | 3.99 | 8.89 | -0.83 | 1.78 | 0.21 | 1.38 | -1.06 | 1.6 | 1.32 | 0.9 | 1.18 | -1.04 | 7.16 | 1.45 | 2.98
5 | COC(=O)Nc1nc2ccc(Sc3ccc(NC(=O)Nc4cc(C(F)(F)F)ccc4F)cc3)cc2[nH]1 | 1.55 | 0.07 | 8.97 | 5.88 | 39.3 | 3.62 | 34.3 | 1.98 | 2.44 | 0.78 | 2.22 | -1.15 | -0.09 | -1.35 | 8.27 | 0.7 | 10.2 | 1.21 | -4.04 | 0.39
6 | NC(=O)c1cc(-c2ccncc2)cc(-c2ccccc2)c1N | 5.5 | -0.96 | -0.93 | 6.9 | 14.9 | 6.98 | 14.8 | 2.69 | 5.81 | 0.76 | 3.34 | -1.6 | -0.84 | 4.53 | 6.5 | 3.68 | 5.3 | 0.64 | 3.86 | -0.86
7 | O=C(Nc1n[nH]c2cc(-c3cc(F)ccc3F)ccc12)C1CC1 | 0.63 | -2.33 | -2.21 | 1.76 | 8.79 | 3.95 | 7.57 | -0.68 | 4.17 | 0.34 | 2.66 | -2.08 | -4.65 | 1.92 | 3.65 | 2.22 | 4.33 | -2.33 | 3.14 | 0.01
8 | CCS(=O)(=O)c1ccc(OC)c(Nc2ncc(-c3ccccc3Cl)o2)c1 | 0.91 | 0.64 | 3.28 | 7.68 | 12.2 | 2.55 | 5.3 | 1.24 | 1.41 | 5.31 | -0.19 | -0.98 | 0.67 | -0.1 | -1.53 | 2.13 | 1.67 | 3.2 | -6.4 | -0.2
9 | Fc1ccc(-c2ncn(CCCN3CCOCC3)c2-c2ccncc2)cc1 | 1.77 | -0.25 | -0.76 | 7.39 | 48 | 3.21 | 8.94 | 0.12 | -0.39 | 0.95 | 0.4 | 0.27 | -5.35 | -0.43 | 0.51 | 1.59 | 2.95 | -1.68 | -0.65 | 1.13
10 | COc1cc(N2CCN(C(C)C)CC2)ccc1Nc1nc(Nc2ccc(F)cc2C(=O)NC[C@@H](O)CO)c2cc[nH]c2n1 | 5.1 | -4.86 | 2.68 | 2.09 | 9.88 | 4.89 | 6.16 | -0.21 | 4.89 | -2.16 | 2.97 | -0.39 | 3.84 | 4.55 | 2.69 | 1.37 | 3.4 | -3.83 | -1.08 | 1.31
11 | Clc1ccc(CNc2nccc(-c3cnn4ncccc34)n2)cc1 | 1.44 | -0.1 | -3.75 | 2.58 | 7.97 | 1.06 | 6.53 | -0.19 | 2.4 | 0.66 | 1.18 | 0.9 | 1.1 | -1.31 | 0.56 | -0.61 | 1.79 | 2.18 | 1.28 | -0.17
12 | CN(C)c1ccc2c(c1)/C(=C/Nc1ccc(S(N)(=O)=O)cc1)C(=O)N2 | 2.21 | -1.98 | -1.04 | 1.18 | 2.39 | 1.4 | 0.72 | 6.36 | 1.98 | 2.6 | 1.82 | -1.68 | -2.04 | 0.45 | 4.82 | 0.7 | 4.54 | -6.01 | 3.23 | 3.41
13 | COc1ccc2ncn(-c3cc(O[C@H](C)c4ccccc4Cl)c(C(N)=O)s3)c2c1 | 3.04 | -3.56 | -0.27 | 6.99 | 6.3 | 2.23 | 4.3 | 5.14 | 4.31 | 3.31 | 4.09 | -1.6 | -1.38 | 3.9 | 4.87 | 1.95 | 17.5 | 1.3 | -2.87 | 1.65
